In PubChem BioAssay (EPA / NIEHS):
The source made the active and inactive calls. The calls were made as follows: active = hit-call score of the fitted dose curve at least 0.9, where 1 is the maximum; inactive = score below 0.9.

Tests used:
[1] = read-out: TIMP metallopeptidase inhibitor 2 (TIMP2), TIMP2 (gene 7077); experiment: BSK_KF3CT_TIMP2: BioMAP Diversity Plus: KF3CT Assay for TIMP metallopeptidase inhibitor 2 (TIMP2) Biomarker Activity (AID 2283071); conditions: primary human keratinocytes with fibroblasts; actives raise or lower the signal
Summary of the method: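 Keratinocyte–fibroblast co-culture, 24 h exposure; TIMP-2 ELISA, DMSO-normalised bidirectional fit. Parallel SRB (0.1%, TCA-fixed, 560 nm) total-protein staining gauges cytotoxicity.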

[2] = read-out: C-C motif chemokine 2 (Homo sapiens) (UniProt P13500); experiment: BSK_KF3CT_MCP1: BioMAP Diversity Plus: KF3CT Assay for Monocyte Chemoattractant Protein 1 (MCP1/CCL2) Biomarker Activity (AID 2283073); conditions: primary human keratinocytes with fibroblasts; actives raise or lower the signal
Summary of the method: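 Keratinocytes and foreskin fibroblasts were co-cultured, dosed with chemical, and sampled 24 h later. MCP-1 was quantified by ELISA, and the endpoint was analyzed with bidirectional fitting using DMSO as negative control.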

[3] = read-out: Matrix Metallopeptidase 9 (MMP9), MMP9 (gene 4318); experiment: BSK_KF3CT_MMP9: BioMAP Diversity Plus: KF3CT Assay for Matrix Metallopeptidase 9 (MMP9) Biomarker Activity (AID 2283074); conditions: primary human keratinocytes with fibroblasts; actives raise or lower the signal;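 as to AC50: MMP9 protein level quantified by ELISA in the co-culture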
Summary of the method: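 Human keratinocyte and foreskin fibroblast co-culture exposed to chemicals for 24 h; MMP9 biomarker measured by ELISA, bidirectional fitting relative to DMSO; cytotoxicity tracked by SRB total protein staining in parallel cultures.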

[4] = read-out: urokinase plasminogen activator (uPA), PLAU (gene 5328); experiment: BSK_KF3CT_uPA: BioMAP Diversity Plus: KF3CT Assay for urokinase plasminogen activator (uPA) Biomarker Activity (AID 2283075); conditions: primary human keratinocytes with fibroblasts; actives raise or lower the signal
Summary of the method: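 Primary human keratinocyte/foreskin fibroblast co-culture exposed to chemical; uPA measured by ELISA at 24 h. Bidirectional fit versus DMSO, with parallel SRB total-protein staining for cytotoxicity.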

CD40, CD40 (gene 958) [5] = experiment: BSK_LPS_CD40: BioMAP Diversity Plus: LPS Assay for CD40 Biomarker Activity (AID 2283076); conditions: primary human HUVEC with PBMC; actives raise or lower the signal
Summary of the method: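 CD40 signal, measured by ELISA, is fitted in both directions relative to DMSO vehicle. The system is an LPS-driven human vascular primary co-culture of endothelial cells and PBMC, sampled 24 h after compound addition.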

[6] = read-out: E-selectin (Homo sapiens) (UniProt P16581); experiment: BSK_LPS_Eselectin: BioMAP Diversity Plus: LPS Assay for Eselectin Biomarker Activity (AID 2283077); conditions: primary human HUVEC with PBMC; actives raise or lower the signal
Summary of the method: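 Signal of E-selectin, detected by ELISA, served as the endpoint; cells were umbilical vein endothelium with PBMC, read 24 h after treatment. DMSO defined baseline, and both increases and decreases were fitted.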

[7] = read-out: Interleukin-8 (IL8), CXCL8 (gene 3576); experiment: BSK_LPS_IL8: BioMAP Diversity Plus: LPS Assay for Interleukin-8 (IL8) Biomarker Activity (AID 2283078); conditions: primary human HUVEC with PBMC; actives raise or lower the signal
Summary of the method: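 Endothelial cells and PBMC from human donors are co-cultured, treated with chemicals and LPS, then assayed for IL-8 by ELISA after 24 h. Parallel SRB staining (0.1% SRB after 10% TCA fixation, 560 nm) flags cytotoxicity.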

[8] = BSK_LPS_SRB: Viability Assessment in the BioMAP Diversity Plus: LPS Assay (AID 2283079); conditions: primary human HUVEC with PBMC;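 also: total protein by sulforhodamine B absorbance as a cytotoxicity measure; measured one day after compound addition; fitted in both directions against DMSO so loss or gain of signal counts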
Summary of the method: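 Overt cytotoxicity was gauged by sulforhodamine B total-protein staining in a primary human vascular endothelial and mononuclear cell co-culture 24 h post-dosing. Activity was fitted in both directions relative to DMSO.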

[9] = read-out: Interleukin-1 alpha (IL1a), IL1A (gene 3552); experiment: BSK_LPS_IL1a: BioMAP Diversity Plus: LPS Assay for Interleukin-1 alpha (IL1a) Biomarker Activity (AID 2283080); conditions: primary human HUVEC with PBMC; actives raise or lower the signal
Summary of the method: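 Measured: IL-1 alpha via ELISA at 24 h in LPS-activated human umbilical vein endothelium–PBMC co-culture. Baseline: DMSO, bidirectional fitting.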

[10] = read-out: Monocyte Chemoattractant Protein-1 (MCP1), CCL2 (gene 6347); experiment: BSK_LPS_MCP1: BioMAP Diversity Plus: LPS Assay for Monocyte Chemoattractant Protein-1 (MCP1) Biomarker Activity (AID 2283081); conditions: primary human HUVEC with PBMC; actives raise or lower the signal
Summary of the method: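 LPS-stimulated HUVEC/PBMC co-culture; chemical, 24 h; MCP-1 by ELISA; bidirectional fit vs DMSO; cytotoxicity via SRB (0.1% stain, 10% TCA fix, 560 nm) in parallel wells.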

[11] = read-out: Macrophage colony-stimulating factor (MCSF), CSF1 (gene 1435); experiment: BSK_LPS_MCSF: BioMAP Diversity Plus: LPS Assay for Macrophage colony-stimulating factor (MCSF) Biomarker Activity (AID 2283083); conditions: primary human HUVEC with PBMC; actives raise or lower the signal
Summary of the method: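 Compound is added to a human vascular primary co-culture of umbilical vein endothelium and blood mononuclear cells. After 24 h, M-CSF is quantified by ELISA. Signal changes are fitted in both directions against DMSO.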

[12] = read-out: Tissue Factor, F3 (gene 2152); experiment: BSK_LPS_TissueFactor: BioMAP Diversity Plus: LPS Assay for Tissue Factor Biomarker Activity (AID 2283084); conditions: primary human HUVEC with PBMC; actives raise or lower the signal
Summary of the method: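 In this co-culture system of umbilical vein endothelium with PBMC, stimulated with LPS, cell-surface CD142 is detected by ELISA at 24 h. Endpoint values derive from bidirectional fitting, DMSO serving as baseline.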

[13] = read-out: Vascular cell adhesion molecule 1 (VCAM1), VCAM1 (gene 7412); experiment: BSK_LPS_VCAM1: BioMAP Diversity Plus: LPS Assay for Vascular cell adhesion molecule 1 (VCAM1) Biomarker Activity (AID 2283086); conditions: primary human HUVEC with PBMC; actives raise or lower the signal
Summary of the method: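 Primary human vascular co-culture (umbilical vein endothelium plus PBMC) stimulated with LPS received chemical; 24 h later VCAM-1 was read by ELISA. Overt cytotoxicity was assessed by sulforhodamine B staining of parallel cultures at the same time point.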

CD38, CD38 (gene 952) = experiment: BSK_SAg_CD38: BioMAP Diversity Plus: SAg Assay for CD38 Biomarker Activity (AID 2283087); conditions: primary human HUVEC with PBMC; actives raise or lower the signal
Summary of the method: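 Fluorescence ELISA of cell-surface CD38 served as the read-out, with either increase or decrease fitted against DMSO controls. Cells were a human umbilical vein endothelium plus PBMC co-culture under SEB/TSST-1 stimulation, measured 24 h after dosing.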

CD40, CD40 (gene 958) [14] = experiment: BSK_SAg_CD40: BioMAP Diversity Plus: SAg Assay for CD40 Biomarker Activity (AID 2283088); conditions: primary human HUVEC with PBMC; actives raise or lower the signal
Summary of the method: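 Fluorescence ELISA read-out of CD40 from umbilical vein endothelium plus peripheral blood mononuclear cells, sampled 24 h after dosing. Values come from bidirectional curve fitting with DMSO as baseline.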

CD69, CD69 (gene 969) = experiment: BSK_SAg_CD69: BioMAP Diversity Plus: SAg Assay for CD69 Biomarker Activity (AID 2283089); conditions: primary human HUVEC with PBMC; actives raise or lower the signal;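 as to AC50: cell surface CD69 protein quantified by ELISA with fluorescence detection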
Summary of the method: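 Values derive from bidirectional fitting relative to DMSO vehicle. Cells: umbilical vein endothelium plus peripheral blood mononuclear cells, treated 24 h before fluorescent ELISA for CD69.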

[15] = read-out: Monocyte Chemoattractant Protein-1 (MCP1), CCL2 (gene 6347); experiment: BSK_SAg_MCP1: BioMAP Diversity Plus: SAg Assay for Monocyte Chemoattractant Protein-1 (MCP1) Biomarker Activity (AID 2283090); conditions: primary human HUVEC with PBMC; actives raise or lower the signal
Summary of the method: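 MCP-1 levels in the endothelial–PBMC SAg co-culture were quantified by ELISA at 24 h post-dosing; both increases and decreases versus DMSO scored. Cytotoxicity monitored by SRB total protein in parallel cultures.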

[16] = read-out: Tumor necrosis factor (Homo sapiens) (UniProt P01375); experiment: BSK_LPS_TNFa: BioMAP Diversity Plus: LPS Assay for Tumour Necrosis Factor alpha (TNFa) Biomarker Activity (AID 2283085); conditions: primary human HUVEC with PBMC; actives raise or lower the signal
Summary of the method: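 Primary human vascular co-culture of HUVEC and PBMC; TNFa ELISA 24 h after treatment, analysed as increase or decrease relative to DMSO control.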

[17] = BSK_LPS_PGE2: BioMAP Diversity Plus: LPS Assay for Prostaglandin E2 (PGE2) Biomarker Activity (AID 2283082); conditions: primary human HUVEC with PBMC; actives raise or lower the signal
Summary of the method: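 Endpoint derived from bidirectional curve fitting versus DMSO of ELISA-measured PGE2 in LPS-stimulated human primary vascular co-culture (HUVEC with PBMC) harvested at 24 h.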

[18] = read-out: E-selectin (Homo sapiens) (UniProt P16581); experiment: BSK_SAg_Eselectin: BioMAP Diversity Plus: SAg Assay for Eselectin Biomarker Activity (AID 2283091); conditions: primary human HUVEC with PBMC; actives raise or lower the signal
Summary of the method: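 Primary human endothelial cells and peripheral blood mononuclear cells were co-cultured and exposed to chemical for 24 hours. E-selectin levels were then quantified by ELISA, with bidirectional curve fitting normalised to DMSO controls.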

Sequence of E-selectin (Homo sapiens) (P16581 whole entry, looked up): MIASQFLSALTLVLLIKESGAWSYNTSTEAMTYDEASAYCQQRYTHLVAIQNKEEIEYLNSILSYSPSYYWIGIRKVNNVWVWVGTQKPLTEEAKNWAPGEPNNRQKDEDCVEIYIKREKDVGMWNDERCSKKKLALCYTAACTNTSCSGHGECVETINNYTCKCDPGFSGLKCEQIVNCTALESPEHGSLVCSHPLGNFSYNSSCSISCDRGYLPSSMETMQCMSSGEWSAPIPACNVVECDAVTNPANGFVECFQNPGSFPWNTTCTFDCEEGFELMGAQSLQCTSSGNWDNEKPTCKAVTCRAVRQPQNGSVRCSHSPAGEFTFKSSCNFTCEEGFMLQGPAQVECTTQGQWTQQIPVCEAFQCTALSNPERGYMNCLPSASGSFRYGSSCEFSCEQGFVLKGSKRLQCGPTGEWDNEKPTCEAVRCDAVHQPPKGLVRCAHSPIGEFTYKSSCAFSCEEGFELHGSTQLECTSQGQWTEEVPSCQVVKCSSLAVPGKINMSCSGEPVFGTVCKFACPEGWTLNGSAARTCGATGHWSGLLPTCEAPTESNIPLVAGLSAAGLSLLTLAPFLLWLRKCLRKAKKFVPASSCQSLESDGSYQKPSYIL
Sequence of Tumor necrosis factor (Homo sapiens) (P01375 whole entry, looked up): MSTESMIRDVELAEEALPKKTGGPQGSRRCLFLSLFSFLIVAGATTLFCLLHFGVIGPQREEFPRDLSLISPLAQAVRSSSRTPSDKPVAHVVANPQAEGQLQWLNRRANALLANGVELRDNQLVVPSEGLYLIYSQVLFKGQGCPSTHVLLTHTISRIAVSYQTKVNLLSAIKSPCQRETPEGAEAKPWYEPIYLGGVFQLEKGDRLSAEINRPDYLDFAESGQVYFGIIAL

## c1ccc2cc(Nc3ccc(Nc4ccc5ccccc5c4)cc3)ccc2c1
[1]
  outcome: inactive
[2]
  outcome: inactive
[3]
  outcome: inactive
[4]
  outcome: inactive
CD40, CD40 (gene 958) [5]
  outcome: inactive
[6]
  outcome: inactive
[7]
  outcome: inactive
[8]
  outcome: inactive
[9]
  outcome: inactive
[10]
  outcome: inactive
[11]
  outcome: inactive
[12]
  outcome: inactive
[13]
  outcome: inactive
CD38, CD38 (gene 952)
  outcome: inactive
CD40, CD40 (gene 958) [14]
  outcome: inactive
CD69, CD69 (gene 969)
  outcome: inactive
[15]
  outcome: inactive

## C1=CC2C3C=CC(C3)C2C1 (configuration not stated)
[1]
  outcome: inactive
[2]
  outcome: inactive
[3]
  outcome: inactive
[4]
  outcome: inactive
CD40, CD40 (gene 958) [5]
  outcome: inactive
[6]
  outcome: inactive
[7]
  outcome: inactive
[8]
  outcome: inactive
[9]
  outcome: inactive
[10]
  outcome: inactive
[11]
  outcome: inactive
[12]
  outcome: inactive
[16]
  outcome: inactive
[13]
  outcome: inactive
CD40, CD40 (gene 958) [14]
  outcome: inactive
CD69, CD69 (gene 969)
  outcome: inactive
[15]
  outcome: inactive

## Cc1cc(CCC(=O)OCCOCCOCCOC(=O)CCc2cc(C)c(O)c(C(C)(C)C)c2)cc(C(C)(C)C)c1O
[1]
  outcome: inactive
[2]
  outcome: inactive
[3]
  outcome: inactive
[4]
  outcome: inactive
CD40, CD40 (gene 958) [5]
  outcome: inactive
[6]
  outcome: inactive
[7]
  outcome: inactive
[8]
  outcome: inactive
[9]
  outcome: inactive
[10]
  outcome: inactive
[17]
  outcome: inactive
[11]
  outcome: inactive
[12]
  outcome: inactive
[13]
  outcome: inactive
CD40, CD40 (gene 958) [14]
  outcome: inactive
CD69, CD69 (gene 969)
  outcome: inactive
[15]
  outcome: inactive

## c1ccc(CCc2ccccc2)cc1
[1]
  AC50: 13.4 µM (active)
[2]
  AC50: 20 µM (active)
[3]
  AC50: 28.5 µM (active)
[4]
  AC50: 20 µM (active)
CD40, CD40 (gene 958) [5]
  AC50: 30.9 µM (active)
[6]
  AC50: 31.9 µM (active)
[7]
  AC50: 20 µM (active)
[8]
  AC50: 36.4 µM (active)
[9]
  AC50: 32.7 µM (active)
[10]
  outcome: inactive
[17]
  outcome: inactive
[11]
  AC50: 31.2 µM (active)
[12]
  AC50: 31.1 µM (active)
[13]
  AC50: 31.8 µM (active)
CD40, CD40 (gene 958) [14]
  AC50: 30.9 µM (active)
CD69, CD69 (gene 969)
  AC50: 30 µM (active)
[15]
  AC50: 31.5 µM (active)
[18]
  AC50: 31.7 µM (active)

## COc1cc(Cl)c(OC)cc1N
[1]
  outcome: inactive
[2]
  outcome: inactive
[3]
  outcome: inactive
[4]
  outcome: inactive
CD40, CD40 (gene 958) [5]
  outcome: inactive
[6]
  outcome: inactive
[7]
  outcome: inactive
[8]
  outcome: inactive
[9]
  outcome: inactive
[10]
  outcome: inactive
[17]
  outcome: inactive
[11]
  outcome: inactive
[12]
  outcome: inactive
[16]
  outcome: inactive
[13]
  outcome: inactive
CD40, CD40 (gene 958) [14]
  outcome: inactive
CD69, CD69 (gene 969)
  outcome: inactive
[15]
  outcome: inactive
